Consider 33 compounds from PubChem BioAssay (NCATS).

Records with an inconclusive call do not appear. Where a call stands in place of a potency, no number is given. Active and inactive are the calls of the source. Calls follow the shape of the dose curve; as a rule, active = well fitted curve in the direction sought with a large enough effect; inconclusive = small, poorly fitted or top-dose-only effect, or another doubt; inactive = no such curve, though single readings can be large or run the other way.
Potency is read from the fitted curve at half-maximal effect.

A short description of this test: Cytotoxicity counterscreen for NFkB agonists and antagonists (AID 624476).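 Also: cells exposed to compound for 48 hours.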 Particulars: NFkB reporter cell line viability counterscreen; series mostly up to 46.1 µM. On the technique in general: A counterscreen serves to expose hits that act by an unwanted route or on another target.
In the case of `CCn1c(-c2nonc2N)nc2cnc(Oc3cccc(NC(=O)c4ccc(OCCN5CCOCC5)cc4)c3)cc21`, the Potency result was “inactive”.
To `CN([C@@H](Cc1ccc(OS(=O)(=O)c2cccc3cnccc23)cc1)C(=O)N1CCN(c2ccccc2)CC1)S(=O)(=O)c1cccc2cnccc12` belongs “inactive”; to `Cc1ccnc(NS(=O)(=O)c2ccc(NC(=O)Nc3ccc(S(=O)(=O)Nc4nccc(C)n4)cc3)cc2)n1`, “inactive”.
As for `Cn1cc(-c2ccc3nnc(C(F)(F)c4ccc5ncccc5c4)n3n2)cn1`, the Potency entry was “inactive”.
On to `COCC(=O)NCC=Cc1ccc2ncnc(Nc3ccc(Oc4ccc(C)nc4)c(C)c3)c2c1`, for which the Potency is 26.4 µM (active).
Regarding `COc1ccc(C2=N[C@H](c3ccc(Cl)cc3)[C@H](c3ccc(Cl)cc3)N2C(=O)N2CCNC(=O)C2)c(OC(C)C)c1`, the Potency entry is “inactive”.
Take `CC[C@@H](C)[C@H](NC(=O)[C@H](CC1CCCCC1)NC(=O)c1ccno1)C(=O)N1CCC2(CCc3ccccc32)CC1`: the Potency entry is “inactive”.
Take `C[C@@H]1CN(Cc2ccc(F)cc2)[C@@H](C)CN1C(=O)c1cc2c(C(=O)C(=O)N(C)C)cn(C)c2cc1Cl`: the Potency result is “inactive”.
To `O=C(OCC#CCSc1nnc(-c2ccc3ccccc3c2)o1)c1cc2ccccc2s1` belongs “inactive”; to `CCN(CC)CCCC(C)Nc1nc(C)cc(Nc2ccc3nc(C)cc(N)c3c2)n1` (stereo not drawn), “inactive”; to `COc1cc(Oc2ccnc3cc(OC)c(OC)cc23)ccc1NC(=O)NC(C)c1nccs1` (stereo not drawn), “inactive”.
For `Cn1c(=O)c(F)c(Nc2ccc(I)cc2F)c2c(=O)n(C[C@@H](O)CO)cnc21`, the Potency result is “inactive”.
Turning to `C[C@]12CC[C@H](O)CC1=CC[C@@H]1[C@H]2CC[C@]2(C)C(c3cccnc3)=CC[C@H]12`, the Potency entry is “inactive”.
For `CN(C)c1ccc(C2Nc3ccc4ccccc4c3C3=C2C(=O)CC(C)(C)C3)cc1Br` (stereo not drawn), the Potency result was “inactive”.
As to `COCCNCCCn1c(C(=O)CF)c(-c2ccc(C)cc2)c2c(N)ncnc21`, the Potency result was “inactive”.
On to `Cc1cccc(-c2nn(C(=S)Nc3ccccc3)cc2-c2ccnc3ccccc23)n1`, for which the Potency entry was “inactive”.
On to `CNC(=O)c1ccc(N2C(=S)N(c3ccc(C#N)c(C(F)(F)F)c3)C(=O)C2(C)C)cc1F`, for which the Potency result was “inactive”.
Consider `CS(=O)(=O)c1ccc(C(=O)Nc2ccc(Cl)c(-c3ccccn3)c2)c(Cl)c1`, for which the Potency result was “inactive”.
On to `CCCn1c(=O)c2[nH]c(C34CC5CC3C[C@@H](C5)C4)nc2n(CCC)c1=O`, for which the Potency entry is “inactive”.
Consider `Cc1n[nH]c(C)c1Cc1sc2c(c1C(=O)N1C[C@H](O)CO1)c(=O)n(C)c(=O)n2CC(C)C`, for which the Potency result is “inactive”.
Take `CNCc1ccc(-c2[nH]c3cc(F)cc4c3c2CCNC4=O)cc1`: the Potency entry is “inactive”.
Regarding `CS(=O)(=O)c1cccc(CNc2nc(Nc3ccc4c(c3)CCC(=O)N4)ncc2C(F)(F)F)c1`, the Potency entry is “inactive”.
Regarding `O=c1ncn2nc(Sc3ccc(F)cc3F)ccc2c1-c1c(Cl)cccc1Cl`, the Potency entry was “inactive”.
For the compound `Nc1cccc(S(=O)(=O)N2CCCN(S(=O)(=O)c3ccc4c(c3)OCCO4)CC2)c1`, the Potency entry was “inactive”.
Regarding `COc1ccc(-c2oc3cc(OC)ccc3c2C(=O)c2ccc(C#N)cc2)cc1`, the Potency result is “inactive”.
As to `COc1ccc(-c2ccc3c(N4CCOC[C@H]4C)nc(N4CCOC[C@H]4C)nc3n2)cc1CO`, the Potency result is “inactive”.
As for `O=C(C=Cc1ccc(/C=C/C(=O)Nc2ccc(C3=NCCN3)cc2)cc1)Nc1ccc(C2=NCCN2)cc1`, the Potency result was “inactive”.
On to `COc1ccc2c3n(c(=NC(=O)c4cccnc4)nc2c1OC)CCN3`, for which the Potency was 1.87 µM (active).
Turning to `CN(C(=O)c1ccc(F)cc1C(F)(F)F)C1CCN(c2nnc(-c3ccnn3C)c3ccccc23)CC1`, the Potency entry is “inactive”.
Take `C[C@H](NC(=O)Cc1cc(F)cc(F)c1)C(=O)N[C@@H]1C(=O)N(C)c2ccccc2-c2ccccc21`: the Potency result was “inactive”.
Take `NC(=O)C1CCCc2c1[nH]c1ccc(Cl)cc21` (stereo not drawn): the Potency entry is “inactive”.
On to `CCN(c1ccccc1)c1cc(NC)[n+](C)c(C)n1`, for which the Potency result was “inactive”.
`CCc1cc(Nc2nccc(-c3c(-c4ccc(OC)c(C(=O)Nc5c(F)cccc5F)c4)nc4ccccn34)n2)c(OC)cc1N1CCC(N2CCN(S(C)(=O)=O)CC2)CC1`: the Potency entry was “inactive”.
